Activity calls are given as the source filed them. Unless noted, the rule behind the calls is not given here.
Key:
[1] = compound effects on lung adenocarcinoma cell viability – A549, calcein-AM fluorescence, 48 h, basal, profiling panel (AID 1162); settings: higher = more signal; note: test concentration not given here
[2] = compound effects on differentiated 3T3-L1 adipocyte viability – cell-based, 3T3-L1 adipocytes, calcein-AM fluorescence, 48 h, basal, profiling panel (AID 1163); settings: 3T3-L1 adipocytes viability, higher = more signal; note: test concentration not given here
[3] = compound effects on hepatocellular carcinoma cell viability – HepG2, calcein-AM fluorescence, 48 h, basal, profiling panel (AID 1164); settings: higher = more signal; note: test concentration not given here
[4] = compound effects on multiple myeloma cell viability – MM1S, calcein-AM fluorescence, 48 h, basal, profiling panel (AID 1165); settings: higher = more signal;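 note: viability of MM1S multiple myeloma cells under basal unstimulated conditions; test concentration not given here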
[5] = calcein-AM signal in unstimulated myeloma cells – cell-based, calcein-AM fluorescence, 48 h, PK04 Diversity Set, profiling panel (AID 1166); settings: RPMI8226 myeloma viability, higher = more signal;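 note: cells grown under basal conditions without added stimulus; test concentration not given here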
[6] = JC-1 mitochondrial signal, unstimulated HepG2 cells – cell-based, JC-1 fluorescence, 24 h, 100 nL compound, profiling panel (AID 1167); settings: HepG2 mitochondrial potential, higher = more signal; note: test concentration not given here
[7] = JC-1 mitochondrial signal, unstimulated adipocytes – cell-based, JC-1 fluorescence, 3T3-L1 adipocytes, 24 h, 100 nL compound, profiling panel (AID 1168); settings: JC-1 mitochondrial fluorescence, higher = more signal, called active from +8 up or from −8 down; note: test concentration not given here
[8] = JC-1 mitochondrial signal, unstimulated myeloma cells – cell-based, JC-1 fluorescence, RPMI8226, 24 h, 100 nL compound, profiling panel (AID 1169); settings: JC-1 mitochondrial potential fluorescence, higher = more signal; note: test concentration not given here
[9] = JC-1 mitochondrial signal, unstimulated MM1S myeloma – cell-based, JC-1 fluorescence, 24 h, 100 nL compound, profiling panel (AID 1170); settings: MM1S mitochondrial potential, higher = more signal; note: test concentration not given here
[10] = resazurin metabolic signal in A549 cells – cell-based, resazurin fluorescence, 24 h, PK04 Diversity Set, profiling panel (AID 1171); settings: A549 viability, higher = more signal, called active from +8 up or from −8 down; note: test concentration not given here
[11] = resazurin metabolic signal in HepG2 cells – cell-based, resazurin fluorescence, 24 h, PK04 Diversity Set, profiling panel (AID 1172); settings: HepG2 viability, higher = more signal; note: test concentration not given here
[12] = budding yeast growth changes without added modifier – OD600, strain BY4716, 24 h, basal condition, primary screen (AID 1173); settings: S. cerevisiae BY4716 growth, OD600, 24 h; higher = more signal, called active from +8 up or from −8 down
[13] = viability profiling in MM1S myeloma cells – cell-based, resazurin fluorescence, basal, 24 h, PK04 Diversity Set, profiling panel (AID 1174); settings: higher = more signal, called active from +8 up or from −8 down; note: test concentration not given here
[14] = molecular target: Dihydroorotate dehydrogenase (quinone), mitochondrial (Plasmodium falciparum (isolate 3D7)) (UniProt Q08210); test: inhibition of P. falciparum DHODH – biochemical, C-terminal His tag, absorbance 600 nm, primary screen (AID 1175); settings: PfDHODH enzyme, DCIP absorbance 600 nm; higher = more signal, called active from +8 up or from −8 down;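 note: recombinant parasite enzyme with a five histidine tag at its C terminus; test concentration not given here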
Sequence of Dihydroorotate dehydrogenase (quinone), mitochondrial (Plasmodium falciparum (isolate 3D7)) (Q08210 whole entry, looked up): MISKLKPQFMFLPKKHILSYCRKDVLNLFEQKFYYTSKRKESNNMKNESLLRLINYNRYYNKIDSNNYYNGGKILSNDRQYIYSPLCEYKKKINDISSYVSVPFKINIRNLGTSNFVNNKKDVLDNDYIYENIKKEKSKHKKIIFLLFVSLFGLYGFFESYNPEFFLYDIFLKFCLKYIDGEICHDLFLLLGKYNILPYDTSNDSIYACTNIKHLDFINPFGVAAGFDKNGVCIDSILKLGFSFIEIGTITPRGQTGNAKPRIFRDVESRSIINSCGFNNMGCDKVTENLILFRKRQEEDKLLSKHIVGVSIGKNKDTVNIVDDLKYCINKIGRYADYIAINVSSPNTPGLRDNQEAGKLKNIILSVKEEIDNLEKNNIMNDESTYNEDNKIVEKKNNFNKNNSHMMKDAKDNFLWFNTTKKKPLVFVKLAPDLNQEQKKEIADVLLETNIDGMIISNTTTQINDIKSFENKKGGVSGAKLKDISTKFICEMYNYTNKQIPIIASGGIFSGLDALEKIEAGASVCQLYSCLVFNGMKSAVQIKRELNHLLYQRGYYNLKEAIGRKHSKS

[15] = inhibition of PAO1 biofilm formation – strain PAO1, LB-PBS medium, absorbance 600 nm, primary screen (AID 1176); note: test concentration not given here; settings: P. aeruginosa PAO1 growth/biofilm, A600, 12 h; higher = more signal
[16] = growth modulation of vineyard yeast isolate – strain RM11-1a, OD600, basal, 24 h, primary screen (AID 1177);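 note: cultures grown under basal conditions with no added stressor; test concentration not given here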; settings: S. cerevisiae RM11-1a growth, OD600, 24 h; higher = more signal, called active from +8 up or from −8 down
[17] = growth of efflux-deficient E. coli DRC39 – strain DRC39, OD650, 24 h, E. coli filamentation inducers, primary screen (AID 1178);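 note: growth measured as culture turbidity by optical density at 650 nm; test concentration not given here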; settings: E. coli DRC39 acrAB, higher = more signal, called active from +8 up or from −8 down
[18] = growth of efflux-deficient E. coli DRC39 – strain DRC39, OD650, 48 h, E. coli filamentation inducers, primary screen (AID 1179);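 note: screen aims at cell division blockers that make cells filament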; settings: E. coli DRC39 delta-acrAB growth, higher = more signal, called active from +8 up or from −8 down
[19] = viability profiling in RPMI8226 myeloma cells – cell-based, resazurin fluorescence, basal, 24 h, PK04 Diversity Set, profiling panel (AID 1180); settings: higher = more signal;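 note: RPMI8826 multiple myeloma cell line at 5000 cells per well; test concentration not given here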
[20] = molecular target: E3 ubiquitin-protein ligase XIAP (Homo sapiens) (UniProt P98170); test: small molecules binding XIAP protein – biophysical, small-molecule microarray, fluorescence 635 nm, primary screen (AID 1181); settings: higher = more signal;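 note: score merges 667 nm emission and signal to noise over triplicate slides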
Sequence of E3 ubiquitin-protein ligase XIAP (Homo sapiens) (P98170 whole entry, looked up): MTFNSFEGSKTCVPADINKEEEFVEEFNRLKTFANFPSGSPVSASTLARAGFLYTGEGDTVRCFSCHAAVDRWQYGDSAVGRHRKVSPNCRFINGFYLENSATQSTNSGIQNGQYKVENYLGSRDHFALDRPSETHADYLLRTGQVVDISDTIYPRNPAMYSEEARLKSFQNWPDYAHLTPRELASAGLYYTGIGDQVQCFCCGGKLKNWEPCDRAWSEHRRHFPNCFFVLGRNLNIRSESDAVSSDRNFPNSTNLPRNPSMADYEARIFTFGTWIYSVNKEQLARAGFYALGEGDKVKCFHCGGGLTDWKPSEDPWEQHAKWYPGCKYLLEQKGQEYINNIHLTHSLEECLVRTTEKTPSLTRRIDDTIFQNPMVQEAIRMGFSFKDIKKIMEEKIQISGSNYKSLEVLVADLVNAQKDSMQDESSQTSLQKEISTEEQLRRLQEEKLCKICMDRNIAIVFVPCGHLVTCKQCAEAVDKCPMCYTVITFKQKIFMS

| Compound | z-score [1] | z-score [2] | z-score [3] | z-score [4] | z-score [5] | z-score [6] | z-score [7] | z-score [8] | z-score [9] | z-score [10] | z-score [11] | z-score [12] | z-score [13] | composite z-score [14] | z-score [15] | z-score [16] | z-score [17] | z-score [18] | z-score [19] | composite z-score [20] |
| --- | --- | --- | --- | --- | --- | --- | --- | --- | --- | --- | --- | --- | --- | --- | --- | --- | --- | --- | --- | --- |
| C=CCC(OC(C)=O)[C@@H]1[C@@H](N(Cc2cccc3ccccc23)C(=O)Cc2ccc(F)cc2)c2cc(OCCCO)ccc2N1C(=O)Cc1ccc(OC)cc1 (stereo not given in full) | 1.34 | 1.88 | 0.99 | 0.827 | 0.762 | 2.26 | 0.527 (inactive) | 0.183 | -0.0319 | 0.641 (inactive) | 0.303 | -1.61 (inactive) | 0.738 (inactive) | -0.83 (inactive) | -0.206 (inactive) | -1.16 (inactive) | 0.248 (inactive) | 0.927 (inactive) | 1.01 | -0.01 |
| COC(=O)[C@@]1(Cc2ccccc2)[C@H]2c3cc(C(=O)N4CCCC4)n(Cc4ccccc4)c3C[C@H]2CN1C(=O)c1ccccc1 | -1.39 | 0.988 | -0.0065 | -2.96 | -4.64 | 0.106 | -1.74 (inactive) | -0.737 | -0.777 | -3.12 (inactive) | -2.54 | 0.717 (inactive) | -1.12 (inactive) | -0.237 (inactive) | 0.895 (inactive) | 0.235 (inactive) | -0.78 (inactive) | -0.591 (inactive) | -3.29 | 0.421 |
| CCOc1cc(C(O)C2C=CC3C(=O)NC(=O)C3N2Nc2ccccn2)ccc1O (stereo not given) | -0.773 | -1.5 | -0.506 | -0.369 | -0.328 | -1.87 | -0.892 (inactive) | -0.0441 | 0.157 | -0.923 (inactive) | -1.35 | 1.67 (inactive) | -1.33 (inactive) | 0.21 (inactive) | 0.599 (inactive) | 0.24 (inactive) | -1.17 (inactive) | -0.0662 (inactive) | -0.672 | 0.0652 |
| C=CCN1C(=O)[C@@]2(O[C@@H](CCn3cc([C@H](O)c4ccccc4)nn3)[C@H]([Si](C)(C)c3ccc(OC)cc3)[C@H]2C)c2cc(NC(=O)c3ccc(OC)cc3)ccc21 | -0.219 | -0.143 | -0.671 | -1.84 | -1.69 | -0.117 | -1.06 (inactive) | -0.991 | -0.641 | -2.43 (inactive) | -1.55 | 0.336 (inactive) | -2.19 (inactive) | 0.874 (inactive) | 0.389 (inactive) | 2.42 (inactive) | 0.628 (inactive) | 0.146 (inactive) | -2.35 | 0.176 |
| C=C(/C(=C/C[C@@H](OC(=O)c1ccncc1)c1cccc(OCCO)c1)c1cc(C(=O)OC)ccc1OC)C(C)C | 1.49 | 0.358 | 1.21 | -2.98 | -2.77 | 2.71 | 0.544 (inactive) | -0.303 | -1.02 | 0.804 (inactive) | 0.677 | -0.243 (inactive) | -0.261 (inactive) | -2.04 (inactive) | 1.16 (inactive) | 0.0342 (inactive) | 2.07 (inactive) | 1.42 (inactive) | 0.301 | -0.107 |
| C=CC[C@@]1(C(=O)NCCN2CCOCC2)N=C(c2ccc(OCCCO)cc2)O[C@@H]1c1ccccc1 | -0.181 | 0.458 | -0.253 | 0.672 | 0.418 | 0.603 | -0.672 (inactive) | 0.574 | 0.4 | 1.28 (inactive) | 0.255 | -0.0792 (inactive) | 0.275 (inactive) | 1.61 (inactive) | 1.13 (inactive) | 1.45 (inactive) | 0.297 (inactive) | -0.483 (inactive) | 0.482 | -0.237 |
| O=c1c2ccc(Br)cc2nc(-c2ccccc2)n1Cc1cccc(O)c1 | -0.277 | 1.02 | 0.196 | -0.115 | 0.195 | -0.0225 | -0.525 (inactive) | 0.385 | -0.258 | 0.0972 (inactive) | -0.187 | -2.04 (inactive) | -1.1 (inactive) | 0.515 (inactive) | 0.186 (inactive) | 0.159 (inactive) | 0.362 (inactive) | 0.39 (inactive) | -0.0974 | -0.151 |
| COc1cc2c(cc1OC)CN(C(=O)[C@@H]1[C@H]3C(=O)O[C@H](c4ccccc4)[C@H](c4ccccc4)N3[C@H](c3ccc(O)cc3)[C@@]13C(=O)Nc1ccc(C#CCNC(N)=O)cc13)CC2 | 0.434 | 0.0878 | -0.659 | 0.454 | -0.375 | -1.55 | -0.628 (inactive) | -0.0414 | -0.375 | 0.795 (inactive) | 1.1 | 0.526 (inactive) | 0.602 (inactive) | -0.0904 (inactive) | 0.723 (inactive) | 2.03 (inactive) | 0.595 (inactive) | 0.322 (inactive) | 0.431 | -0.0663 |
| COc1ccc([Si](C)(C)[C@H]2[C@H](CCO)O[C@@]3(C(=O)N(Cc4cccc(N5CCOC5=O)c4)c4ccccc43)[C@@H]2C)cc1 | -0.162 | -0.824 | -0.925 | -2.43 | -3.25 | -0.0995 | 2.01 (inactive) | -1.09 | -1.79 | -2.22 (inactive) | -1.55 | 1.34 (inactive) | -4.67 (inactive) | -0.287 (inactive) | 2 (inactive) | 4.7 (inactive) | 0.803 (inactive) | 0.113 (inactive) | -3.21 | -0.0755 |
